Results: PubChem BioAssay AID1159580 (chemical genetic matrix, 2015)
Where “and” joins values, the source holds several entries; their conditions need not be identical. Identical values can stand only once. Hit rate of the full screen: of about 5,500 compounds, about 2,000 (36%) were called active. About 18% were inconclusive and are not listed. No stated cut-off is given here; in the data, active means normalized growth mostly below about 0.91 (no sharp cut-off); inconclusive means no clear call, values can overlap the other calls; inactive means mostly above about 0.92. Some of the results follow.

Assay: chemical genetic growth profiling, strain panel (AID 1159580);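 further: tested at 20 µM; growth read once vehicle control cultures reached saturation at 30 °C; 1 = growth at the plate median or of vehicle wells; lower values mean less growth of the strain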
Conditions: S. cerevisiae deletion strains, growth OD

Measured: normalized growth

C[C@]12C=CC(=O)C=C1CCC1C2CC[C@]2(C)C(=O)CCC12 (stereo partly drawn)
inactive: locus YAL021C, strain ccr4, active compounds read low 0.97 | locus YAL026C, strain drs2, active compounds read low 0.983 | locus YAL030W, strain snc1, active compounds read low 0.976 | locus YBL061C, strain skt5, active compounds read low 0.971 | locus YBR009C, strain hhf1, active compounds read low 0.966 | locus YBR021W, strain FUR4, active compounds read low 0.986 | locus YBR023C, strain chs3, active compounds read low 0.979 | locus YBR171W, strain sec66, active compounds read low 0.987 | locus YBR229C, strain ROT2, active compounds read low 0.992 | locus YBR231C, strain swc5, active compounds read low 0.982 | locus YBR279W, strain paf1, active compounds read low 0.982 | locus YCL011C, strain gbp2, active compounds read low 0.988 | locus YCL016C, strain dcc1, active compounds read low 0.976 | locus YCL029C, strain bik1, active compounds read low 0.992 | locus YCL061C, strain MRC1, active compounds read low 0.972 | locus YCL069W, strain vba3, active compounds read low 0.981 | locus YCR088W, strain abp1, active compounds read low 0.98 | locus YDL005C, strain med2, active compounds read low 0.977 | locus YDL035C, strain GPR1, active compounds read low 1.03 | locus YDL040C, strain nat1, active compounds read low 0.985 | locus YDL074C, strain BRE1, active compounds read low 1.01 | locus YDL101C, strain DUN1, active compounds read low 1.01 | locus YDL134C, strain PPH21, active compounds read low 1.01 | locus YDL185W, strain tfp1, active compounds read low 1 | locus YDL192W, strain arf1, active compounds read low 0.981 | locus YDR001C, strain nth1, active compounds read low 0.984 | locus YDR069C, strain doa4, active compounds read low 0.978 | locus YDR101C, strain arx1, active compounds read low 0.981 | locus YDR137W, strain rgp1, active compounds read low 1.04 | locus YDR150W, strain NUM1, active compounds read low 1.01 | locus YDR159W, strain sac3, active compounds read low 0.928 | locus YDR162C, strain NBP2, active compounds read low 1.03 | locus YDR195W, strain ref2 0.935 | locus YDR297W, strain sur2, active compounds read low 0.972 | locus YDR318W, strain mcm21, active compounds read low 0.992 | locus YDR334W, strain swr1, active compounds read low 0.976 | locus YDR335W, strain msn5, active compounds read low 0.988 | locus YDR388W, active compounds read low 0.981 | locus YDR392W, strain spt3, active compounds read low 0.877 | locus YDR502C, strain sam2, active compounds read low 0.976 | locus YEL003W, strain gim4, active compounds read low 0.988 | locus YEL037C, strain rad23, active compounds read low 0.989 | locus YEL061C, strain CIN8 (second series), active compounds read low 0.988 | locus YEL061C, strain CIN8, active compounds read low 0.995 | locus YER015W, strain faa2, active compounds read low 0.981 | locus YER016W, strain bim1, active compounds read low 0.981 | locus YER110C, active compounds read low 0.984 | locus YER111C, strain swi4, active compounds read low 0.986 | locus YER155C, strain BEM2 (second series), active compounds read low 0.949 | locus YER155C, strain BEM2, active compounds read low 0.979 | locus YER167W, strain BCK2, active compounds read low 0.986 | locus YFR010W, strain ubp6, active compounds read low 0.988 | locus YGL078C, strain dbp3, active compounds read low 0.986 | locus YGL086W, strain mad1, active compounds read low 0.983 | locus YGL167C, strain pmr1, active compounds read low 0.976 | locus YGL173C, strain kem1, active compounds read low 0.98 | locus YGL227W, strain vid30, active compounds read low 0.984 | locus YGL240W, strain doc1, active compounds read low 0.926 | locus YGL248W, strain PDE1, active compounds read low 0.995 | locus YGL253W, strain hxk2, active compounds read low 0.987 | locus YGR078C, strain PAC10, active compounds read low 1.02 | locus YGR135W, strain pre9, active compounds read low 0.996 | locus YGR229C, strain SMI1, active compounds read low 1.07 | locus YGR252W, strain gcn5, active compounds read low 0.988 | locus YHR013C, strain ard1, active compounds read low 0.951 | locus YHR027C, strain rpn1, active compounds read low 0.99 | locus YHR030C, strain SLT2, active compounds read low 1.01 and 0.976 | locus YHR079C, strain IRE1 (second series), active compounds read low 0.987 | locus YHR079C, strain IRE1, active compounds read low 0.978 | locus YHR094C, strain hxt1, active compounds read low 0.981 | locus YHR129C, strain ARP1, active compounds read low 1 | locus YHR142W, strain chs7, active compounds read low 0.995 | locus YHR200W, strain rpn10, active compounds read low 0.976 | locus YIL066C, strain RNR3, active compounds read low 1.01 | locus YIL073C, strain SPO22, active compounds read low 1.04 | locus YIL125W, strain kgd1, active compounds read low 0.975 | locus YIR030C, strain dcg1, active compounds read low 0.992 | locus YJL092W, strain hpr5, active compounds read low 0.985 | locus YJL095W, strain BCK1 (second series), active compounds read low 0.98 | locus YJL095W, strain BCK1, active compounds read low 1 and 0.98 | locus YJL115W, strain asf1, active compounds read low 0.977 | locus YJL129C, strain trk1, active compounds read low 0.985 | locus YJL134W, strain LCB3, active compounds read low 1.01 | locus YJL154C, strain vps35, active compounds read low 0.998 | locus YJL164C, strain tpk1, active compounds read low 0.976 | locus YJL166W, strain qcr8, active compounds read low 0.957 | locus YJL168C, strain set2, active compounds read low 0.978 | locus YJL187C, strain SWE1 (second series), active compounds read low 1.02 | locus YJL187C, strain SWE1, active compounds read low 0.979 | locus YJR043C, strain POL32, active compounds read low 1.03 | locus YJR066W, strain TOR1, active compounds read low 0.937 | locus YKL009W, strain mrt4, active compounds read low 1 | locus YKL068W, active compounds read low 1 | locus YKL085W, strain MDH1 (second series), active compounds read low 0.993 | locus YKL085W, strain MDH1, active compounds read low 0.993 | locus YKL160W, strain elf1, active compounds read low 0.985 | locus YKR001C, strain vps1, active compounds read low 0.986 | locus YKR026C, strain gcn3, active compounds read low 0.962 | locus YKR091W, strain srl3, active compounds read low 0.976 | locus YLL001W, strain dnm1, active compounds read low 0.969 | locus YLL026W, active compounds read low 0.981 | locus YLL041C, strain sdh2, active compounds read low 0.981 | locus YLR027C, strain aat2, active compounds read low 0.984 | locus YLR039C, strain RIC1, active compounds read low 1.27 | locus YLR058C, strain SHM2, active compounds read low 0.993 | locus YLR102C, strain apc9, active compounds read low 0.997 | locus YLR113W, strain HOG1, active compounds read low 0.966 | locus YLR221C, strain rsa3, active compounds read low 0.977 | locus YLR258W, strain gsy2, active compounds read low 0.973 | locus YLR262C, strain YPT6 (second series), active compounds read low 1.05 | locus YLR262C, strain YPT6, active compounds read low 1.23 | locus YLR268W, strain sec22, active compounds read low 0.997 | locus YLR320W, strain mms22, active compounds read low 0.946 | locus YLR330W, strain CHS5, active compounds read low 1 | locus YLR342W, strain FKS1 (second series), active compounds read low 0.958 | locus YLR342W, strain FKS1, active compounds read low 0.976 | locus YLR357W, strain rsc2, active compounds read low 1.01 | locus YLR370C, strain arc18, active compounds read low 0.977 | locus YLR371W, strain rom2, active compounds read low 0.993 | locus YLR384C, strain iki3, active compounds read low 0.983 | locus YLR418C, strain cdc73, active compounds read low 0.968 | locus YML016C, strain PPZ1, active compounds read low 0.994 | locus YML032C, strain rad52, active compounds read low 0.996 | locus YML120C, strain ndi1, active compounds read low 0.983 | locus YML124C, strain tub3, active compounds read low 0.982 | locus YMR058W, strain fet3, active compounds read low 0.979 | locus YMR078C, strain ctf18, active compounds read low 0.974 | locus YMR125W, strain sto1, active compounds read low 0.997 | locus YMR129W, active compounds read low 0.991 | locus YMR205C, strain PFK2, active compounds read low 0.963 | locus YMR223W, strain ubp8, active compounds read low 0.98 | locus YMR231W, strain pep5, active compounds read low 0.986 | locus YMR263W, strain SAP30, active compounds read low 0.99 | locus YMR307W, strain GAS1, active compounds read low 1.16 | locus YNL067W, strain RPL9B, active compounds read low 1.02 | locus YNL071W, strain lat1, active compounds read low 0.977 | locus YNL128W, strain TEP1, active compounds read low 1.02 | locus YNL153C, strain GIM3, active compounds read low 1.01 | locus YNL183C, strain NPR1, active compounds read low 0.897 | locus YNL209W, strain ssb2, active compounds read low 0.985 | locus YNL233W, strain BNI4, active compounds read low 0.994 | locus YNL248C, strain rpa49, active compounds read low 0.991 | locus YNL250W, strain rad50, active compounds read low 0.99 | locus YNL271C, strain bni1, active compounds read low 0.989 | locus YNL298W, strain CLA4, active compounds read low 0.981 | locus YNL307C, strain MCK1, active compounds read low 0.982 | locus YNL322C, strain KRE1 (second series), active compounds read low 0.978 | locus YNR049C, strain mso1, active compounds read low 0.983 | locus YNR052C, strain pop2, active compounds read low 0.989 | locus YOL006C, strain TOP1, active compounds read low 0.98 | locus YOL012C, strain htz1 1.46 | locus YOL147C, strain pex11, active compounds read low 0.997 | locus YOR001W, strain rrp6, active compounds read low 0.98 | locus YOR061W, strain CKA2, active compounds read low 0.996 | locus YOR069W, strain VPS5, active compounds read low 0.998 | locus YOR070C, strain gyp1, active compounds read low 0.989 | locus YOR080W, strain dia2, active compounds read low 0.972 | locus YOR083W, strain WHI5, active compounds read low 0.983 | locus YOR106W, strain vam3, active compounds read low 0.982 | locus YOR136W, strain idh2, active compounds read low 0.987 | locus YOR144C, strain elg1, active compounds read low 0.977 | locus YOR184W, strain ser1, active compounds read low 0.985 | locus YOR231W, strain MKK1, active compounds read low 0.98 | locus YOR265W, strain rbl2, active compounds read low 0.983 | locus YOR270C, strain vph1, active compounds read low 0.941 | locus YOR290C, strain snf2, active compounds read low 0.943 | locus YOR316C, strain cot1, active compounds read low 0.984 | locus YPL051W, strain arl3, active compounds read low 0.998 | locus YPL055C, strain LGE1, active compounds read low 1.02 | locus YPL078C, strain atp4, active compounds read low 0.989 | locus YPL106C, strain sse1, active compounds read low 0.958 | locus YPL240C, strain hsp82, active compounds read low 0.965 | locus YPL256C, strain CLN2, active compounds read low 0.98 | locus YPR119W, strain clb2, active compounds read low 0.975 | locus YPR141C, strain kar3, active compounds read low 0.982 | locus YPR163C, strain tif3, active compounds read low 0.992 | locus YPR167C, strain met16, active compounds read low 0.981 | strain wtn01, active compounds read low 0.99
